Screens as filed in PubChem BioAssay.
Eya2 inh: qHTS Assay for Inhibitors of the Phosphatase Activity of Eya2 | Potency, µM (highest dose often 76.9 µM), for inactives: top-dose activity, negative = inhibition, usual class: inhibitors | Protein phosphatase EYA2 (Homo sapiens), O00167 | 330,000 tested, 0.006% active | recombinant Eya2, OMFP fluorescence dephosphorylation (OMFP is methylfluorescein phosphate); also: potency is read from the fitted curve at half-maximal effect
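Eya2 protein (added as 0.2 uM solution) was preincubated with compound for 10 min at ambient temperature in 50 mM HEPES pH 7.5, 50 mM NaCl, 5 uM MgCl2, 0.05% BSA, 1 mM DTT. OMFP (added at 50 uM) then reacted 10 min; fluorescence read at 485/525 nm.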
TrxR1 substrate: qHTS Assay for Substrates of Mammalian Selenoprotein Thioredoxin Reductase 1 (TrxR1): qHTS | Potency, µM (top dose mostly 114 µM), for inactives: at the highest dose activity change, negative = substrate turnover | Thioredoxin reductase 1, cytoplasmic (Rattus norvegicus), O89049 | 390,000 tested, 0.01% active | purified TrxR1 substrate turnover, NADPH consumption readout; also: potency is read from the fitted curve at half-maximal effect; nearly all actives have a fitted effect of over 50% in size
Target sequence (O89049 whole entry, looked up): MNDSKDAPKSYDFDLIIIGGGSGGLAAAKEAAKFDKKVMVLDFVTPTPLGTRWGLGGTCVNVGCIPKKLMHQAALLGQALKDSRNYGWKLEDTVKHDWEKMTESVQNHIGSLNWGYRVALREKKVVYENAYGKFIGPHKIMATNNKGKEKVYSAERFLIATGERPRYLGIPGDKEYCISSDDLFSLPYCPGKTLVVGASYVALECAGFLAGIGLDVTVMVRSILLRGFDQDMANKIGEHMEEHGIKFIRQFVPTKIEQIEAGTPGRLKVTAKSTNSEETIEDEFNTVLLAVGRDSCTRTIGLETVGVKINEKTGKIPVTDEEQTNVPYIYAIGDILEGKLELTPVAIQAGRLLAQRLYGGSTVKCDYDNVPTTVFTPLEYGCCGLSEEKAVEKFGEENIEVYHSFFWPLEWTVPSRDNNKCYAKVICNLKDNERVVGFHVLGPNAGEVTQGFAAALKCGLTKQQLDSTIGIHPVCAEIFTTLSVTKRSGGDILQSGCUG
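Rat TrxR1, dispensed at 90 nM, was prereduced with 400 uM NADPH (final) for 5 min at ~22 deg C, then incubated with compound 15 min before 400 uM selenite. A first-read NADPH fluorescence drop versus no-compound background flagged substrates.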
TrxR1 inh: qHTS Assay for Inhibitors of Mammalian Selenoprotein Thioredoxin Reductase 1 (TrxR1): qHTS; AID 588453, 2011; 390,000 tested, 1% active; recombinant rTrxR1, NADPH fluorescence consumption, selenite substrate; Potency, µM (doses to about 114 µM), without a hit: at the highest dose activity change, negative = inhibition, hits mostly inhibitors; also: potency is read from the fitted curve at half-maximal effect; nearly all actives have a fitted effect of over 65% in size
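Rat TrxR1 (90 nM in the dispensed reagent) was pre-reduced with 400 uM NADPH for 5 min at room temperature, then incubated with compound for 15 min. After 400 uM selenite was added, NADPH fluorescence (Ex 340/Em 450 nm) was followed for 8 min.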
CtBP-E1A inh: qHTS Assay for Inhibitors of the CtBP/E1A Interaction | CtBP / adenovirus E1A interaction (AlphaScreen) | AID 651724, 2012 | AlphaScreen GST-E1A/His-CtBP binding, 1536-well; active compounds read low | 340,000 tested, 0.49% active | activity change, % (test concentration not listed); in the data active = activity change below about -65%; inconclusive = mostly about -30% to -63%
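In 5 uL wells, 23 nL compound meets equimolar GST-E1A and His-CtBP (5X stock 125 nM each) for 2 h, 37 °C. Beads (5X, 50 ug/mL) then 1 h, 37 °C, dark.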
GALK inhibitor: qHTS Assay for Inhibitors of Human Galactokinase (GALK). P51570. Purified GALK, Kinase-Glo residual ATP luminescence. Potency, µM (doses to about 57.5 µM), inactives show at the top dose activity change, negative = inhibition, usual class: inhibitors. 270,000 tested, 0.007% active; also: potency is read from the fitted curve at half-maximal effect
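Galactose (100 uM) and ATP (35 uM) were turned over by 5 nM GALK for 1 h at RT. Kinase-Glo Plus then converted the remaining ATP into a luminescent signal.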
Six1-Eya2 blk: qHTS Assay for Inhibitors of the Six1/Eya2 Interaction. Homeobox protein SIX1 (Homo sapiens) + Protein phosphatase EYA2 (Homo sapiens), …. AlphaScreen GST-Six1/His-Eya2 binding, biochemical; active compounds read low. activity change, % (concentration not given with the values). 360,000 tested, 0.56% active. AID 651725, 2012; in the data active = activity change below about -65%; inconclusive = mostly about -30% to -63%
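GST-Six1 + His-Eya2 (5X stock: 250/500 nM); Tris pH 8.0, 300 mM NaCl, 0.05% BSA, 0.02% Tween 20; GSH donor/Ni acceptor beads; 1 h 37 °C dark; AlphaScreen readout.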
* marks the source's active call; other numbers are inactive results; ? = inconclusive; / = no result shown; [ ] = another dose, or the depositor's remark. Sampled rows, rich in hits. Any-hit rate of the full collection: about 1.5%. Unless noted, calls follow the shape of the dose curve; as a rule, active = well fitted curve in the direction sought with a large enough effect; inconclusive = small, poorly fitted or top-dose-only effect, or another doubt; inactive = no such curve, though single readings can be large; an effect the other way counts as inactive or inconclusive. % is scaled to controls: 0 for no effect and ±100 for the full control effect.

SMILES | Eya2 inh | TrxR1 substrate | TrxR1 inh | CtBP-E1A inh | GALK inhibitor | Six1-Eya2 blk
C/C(=N\NC(=O)c1cc2ccccc2cc1O)c1ccccn1 | -4% | -4% | 5% | -21 | 12% | -23
C[n+]1ccc(/C=N/Nc2nc(Cl)c(C#N)c(Cl)c2Cl)cc1 | -3% | -18% | 3.5µM* | -27 | -6% | -29
Oc1ccc(C(c2nnnn2C2CCCCC2)N2CCOCC2)cc1 (stereo not given) | -4% | 5%[57.1 µM] | -15%[57.1 µM] | 0 | 4% | -10
COc1ccccc1NC(=O)C1=C(C)Nc2nc(SCc3ccccc3)nn2C1c1ccccn1 (stereo not given) | / | -5% | 11% | / | / | /
c1cnc2c(c1)ccc1cccnc12 | 1% | 9%[57.1 µM] | 12%[57.1 µM] | -76* | 0% | -90*
COc1ccccc1NC(=O)CCn1nc(-c2ccccc2OC)c2c(C)cc(C)nc21 | / | 1% | -3% | / | / | /
O=C(COc1ccccc1)N/N=C/c1ccc([N+](=O)[O-])o1 | -23% | -4% | 50µM* | / | -1% | -6
Cc1ccc(SC2=NS(=O)(=O)c3ccccc32)c(C)c1 | / | -1% | ? | / | / | /
CC(/C=N/NC(=O)Cc1cccn1C)=C\c1ccccc1 | 4% | -7% | 50µM* | 1 | 1% | -14
O=C(NNc1ccccn1)C(=O)NNS(=O)(=O)c1ccc(Cl)cc1 | ? | -7% | ? | ? | -2% | -85*
CC1=C(C)C(=O)C(CCCCC#CCCCC#CCO)=C(C)C1=O | -8% | 5%[57.1 µM] | 30µM* | ? | 6% | 0
CC1(C)c2ccccc2N2CC(=O)NC21/C=C/c1ccco1 (stereo not given) | 3% | -5% | ? | -5 | -1% | -10
CCCCn1c(CCC(=O)O)ccc1-c1cccs1 | 14% | 14% | 35µM* | -9 | -4% | -2
COC(=O)[C@H](C)NC(=O)Nc1ccc(S(N)(=O)=O)cc1 | 4% | 0% | 22% | 11 | 3% | 0
N#C/C(=C\c1ccc(F)cc1)C(=O)NCC1CCCO1 (stereo not given) | / | -8% | -20% | / | / | /
Cc1cc(C)n(-c2ccc([N+](=O)[O-])cc2-c2nn[nH]n2)n1 | 6% | -5% | -13% | 17 | 6% | 2
O=C(C(Cl)c1ccccc1)N1CCCC1 (stereo not given) | 1% | 6%[57.1 µM] | 20µM* | 0 | 10% | 1
COc1cc2c(cc1OC)C(C)N(C(=O)c1cc3c(=O)oc4ccc(C)cc4c3s1)CC2 (stereo not given) | -1% | 25% | 79µM* | 2 | / | -1
CN(C1=C(NC(=O)c2ccc(Cl)cc2)C(=O)c2ccccc2C1=O)c1ccccc1 | 5% | -6% | 5% | -88* | 5% | -86*
Cc1ccc2[nH]c(=O)c(CN(CCCO)Cc3nnnn3Cc3ccccc3)cc2c1 | / | 5% | 20µM* | / | / | /
COc1ccc(-n2ccnc(NCc3cccs3)c2=O)cc1 | / | 0%[57.1 µM] | 2%[57.1 µM] | / | / | /
CCOc1ccc(CNC(=O)CS(=O)(=O)c2cccc3nsnc23)cc1 | / | -3%[57.1 µM] | 8%[57.1 µM] | / | / | /
COc1ccc(-c2cc3ccc(O)c(CN4CCOCC4)c3oc2=O)cc1OC | / | 43%[57.1 µM] | 20%[57.1 µM] | / | / | /
Cc1ccc(Cn2cnc3nc4c(cc3c2=O)CC(C)CC4)cc1 (stereo not given) | / | -2%[57.1 µM] | 8%[57.1 µM] | / | / | /
CCOc1ccccc1N/C(=C(/C(Cl)=C(Cl)Cl)[N+](=O)[O-])n1cncn1 | -2% | -14% | 22µM* | 13 | 1% | ?
